# Test results: ChEMBL document CHEMBL3988442, “University of Dundee, Small-Polar-MMV Screening Library” (2021)
# For some of these results: Entries with a potency or affinity are not part of this list.
# Columns and labels:
# Design in all cases: scale not given: direction of the effect not stated beside the values
# [1] = biological target: Protein translocase subunit SecA (Escherichia coli (strain K12)) (UniProt P10408); test: Assay to Identify E. coli SecA ATPase Inhibitors; type: functional; conditions: 30 µM
# Sequence of Protein translocase subunit SecA (Escherichia coli (strain K12)) (P10408 whole entry): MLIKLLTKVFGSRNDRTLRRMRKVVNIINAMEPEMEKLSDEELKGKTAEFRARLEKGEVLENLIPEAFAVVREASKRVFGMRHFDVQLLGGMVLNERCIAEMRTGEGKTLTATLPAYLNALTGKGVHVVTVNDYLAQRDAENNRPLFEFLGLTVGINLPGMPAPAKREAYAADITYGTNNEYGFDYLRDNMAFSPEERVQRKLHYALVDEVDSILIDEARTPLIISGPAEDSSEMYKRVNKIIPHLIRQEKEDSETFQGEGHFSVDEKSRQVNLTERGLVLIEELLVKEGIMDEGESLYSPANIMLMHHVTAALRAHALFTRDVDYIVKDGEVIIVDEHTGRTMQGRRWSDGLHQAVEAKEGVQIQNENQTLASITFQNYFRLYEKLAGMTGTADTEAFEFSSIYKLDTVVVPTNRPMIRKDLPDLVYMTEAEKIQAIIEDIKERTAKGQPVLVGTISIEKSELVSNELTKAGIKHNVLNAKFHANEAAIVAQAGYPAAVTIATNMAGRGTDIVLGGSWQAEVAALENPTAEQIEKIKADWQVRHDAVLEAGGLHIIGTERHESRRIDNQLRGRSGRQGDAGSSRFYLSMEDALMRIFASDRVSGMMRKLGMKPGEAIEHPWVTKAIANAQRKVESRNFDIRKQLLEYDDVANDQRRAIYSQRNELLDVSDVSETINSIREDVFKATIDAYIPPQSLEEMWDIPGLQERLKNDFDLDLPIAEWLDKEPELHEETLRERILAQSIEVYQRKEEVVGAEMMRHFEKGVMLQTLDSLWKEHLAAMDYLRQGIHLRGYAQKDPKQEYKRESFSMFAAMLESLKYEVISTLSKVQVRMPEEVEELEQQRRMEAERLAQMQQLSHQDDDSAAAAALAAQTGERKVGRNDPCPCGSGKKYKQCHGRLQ
# [2] = biological target: T1, Ubiquitin-activating enzyme e1, putative (Leishmania donovani (strain BPK282A1)) (UniProt E9BSI1); test: Leishmania donovani Ubiquitin Activating Enzyme (LdE1); type: functional; conditions: 30 µM
# T1 sequence (whole entry): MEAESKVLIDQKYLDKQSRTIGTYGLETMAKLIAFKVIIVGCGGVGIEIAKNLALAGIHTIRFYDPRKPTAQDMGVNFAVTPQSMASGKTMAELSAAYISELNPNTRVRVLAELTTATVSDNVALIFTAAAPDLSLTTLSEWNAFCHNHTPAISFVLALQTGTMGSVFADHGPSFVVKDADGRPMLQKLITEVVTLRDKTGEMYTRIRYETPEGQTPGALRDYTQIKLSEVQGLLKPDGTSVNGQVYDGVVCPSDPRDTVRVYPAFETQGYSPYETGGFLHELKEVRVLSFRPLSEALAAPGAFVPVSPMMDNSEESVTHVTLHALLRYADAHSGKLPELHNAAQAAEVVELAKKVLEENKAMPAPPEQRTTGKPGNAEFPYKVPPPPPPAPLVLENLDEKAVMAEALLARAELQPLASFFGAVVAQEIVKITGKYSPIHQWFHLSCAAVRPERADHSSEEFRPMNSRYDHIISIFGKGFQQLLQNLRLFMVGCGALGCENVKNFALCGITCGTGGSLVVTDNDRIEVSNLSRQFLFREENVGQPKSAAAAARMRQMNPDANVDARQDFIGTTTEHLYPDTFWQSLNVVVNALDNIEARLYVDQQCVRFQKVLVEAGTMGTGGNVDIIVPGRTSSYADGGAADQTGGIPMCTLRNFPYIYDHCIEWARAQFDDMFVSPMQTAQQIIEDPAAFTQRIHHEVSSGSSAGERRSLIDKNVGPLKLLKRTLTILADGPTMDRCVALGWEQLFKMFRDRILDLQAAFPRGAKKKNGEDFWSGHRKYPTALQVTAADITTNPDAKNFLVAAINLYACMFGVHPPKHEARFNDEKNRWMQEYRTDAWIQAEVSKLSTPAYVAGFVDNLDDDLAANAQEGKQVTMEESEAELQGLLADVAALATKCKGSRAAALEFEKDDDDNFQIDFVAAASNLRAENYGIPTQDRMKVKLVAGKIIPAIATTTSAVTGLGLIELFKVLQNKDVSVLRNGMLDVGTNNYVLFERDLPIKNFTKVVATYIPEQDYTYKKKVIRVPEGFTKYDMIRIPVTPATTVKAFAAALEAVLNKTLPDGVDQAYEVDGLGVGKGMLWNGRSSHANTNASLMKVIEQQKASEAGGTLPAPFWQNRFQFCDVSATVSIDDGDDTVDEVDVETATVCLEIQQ
# [3] = biological target: AMP-activated protein kinase, AMPK (Homo sapiens) (UniProt P54646+O43741+P54619+Q9UGJ0+Q9Y478+Q13131+Q9UGI9); test: AMP-dependent Kinase enzyme assay. An in vitro enzyme assay that detects ADP turnover that is directly proportional to AMPK activity. This uses naive AMPK that is activated during the assay with MK-8722; type: functional; conditions: 30 µM
# [4] = biological target: Sialic acid-binding Ig-like lectin 9 (Homo sapiens) (UniProt Q9Y336); test: Hs-Siglec9 ALPHAscreen SOP 20170721; conditions: 10 µM
# Sequence of Sialic acid-binding Ig-like lectin 9 (Homo sapiens) (Q9Y336 whole entry): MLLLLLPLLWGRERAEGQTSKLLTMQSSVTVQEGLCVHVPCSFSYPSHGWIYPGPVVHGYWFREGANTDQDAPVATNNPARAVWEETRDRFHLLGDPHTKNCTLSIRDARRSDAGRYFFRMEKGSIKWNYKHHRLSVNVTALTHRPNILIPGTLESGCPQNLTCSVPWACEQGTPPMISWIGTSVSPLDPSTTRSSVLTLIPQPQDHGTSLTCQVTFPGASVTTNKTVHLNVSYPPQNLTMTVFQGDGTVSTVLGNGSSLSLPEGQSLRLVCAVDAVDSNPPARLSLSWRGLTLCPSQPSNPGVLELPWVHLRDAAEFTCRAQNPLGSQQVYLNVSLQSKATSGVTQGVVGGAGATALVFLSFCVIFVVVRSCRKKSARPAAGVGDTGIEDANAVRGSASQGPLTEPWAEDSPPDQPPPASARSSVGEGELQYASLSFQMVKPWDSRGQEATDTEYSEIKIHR
# Trypanosoma cruzi = test: Trypanosoma cruzi phosphomannomutase and mannose-1-phosphate guanylyltransferase assay; type: functional; conditions: 10 µM
# [5] = biological target: T2, Arginase-2, mitochondrial (Homo sapiens) (UniProt P78540); test: in vitro enzyme assay to detect the production of urea directly proportional to the activity of Arginase II; type: functional; conditions: 33.3 µM; further: in the data most compounds retested in dose-response had high values
# T2 sequence (whole entry): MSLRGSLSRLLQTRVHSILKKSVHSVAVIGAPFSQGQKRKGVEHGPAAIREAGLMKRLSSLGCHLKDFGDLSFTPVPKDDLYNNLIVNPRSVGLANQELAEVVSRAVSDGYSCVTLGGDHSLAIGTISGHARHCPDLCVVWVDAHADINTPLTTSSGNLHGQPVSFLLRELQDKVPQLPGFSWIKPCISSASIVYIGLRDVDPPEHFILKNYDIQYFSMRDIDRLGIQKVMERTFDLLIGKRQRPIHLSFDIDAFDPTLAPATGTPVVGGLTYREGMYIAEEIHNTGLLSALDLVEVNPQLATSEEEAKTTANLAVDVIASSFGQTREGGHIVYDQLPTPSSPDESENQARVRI
# [6] = biological target: T3, Proteasome subunit beta (Trypanosoma cruzi) (UniProt O96673); test: Trypanosoma cruzi proteasome chymotrypsin-like activity (TcProtChymo) assay.; further: in the data most compounds retested in dose-response had high values; type: functional; conditions: 9.37 µM
# T3 sequence (whole entry): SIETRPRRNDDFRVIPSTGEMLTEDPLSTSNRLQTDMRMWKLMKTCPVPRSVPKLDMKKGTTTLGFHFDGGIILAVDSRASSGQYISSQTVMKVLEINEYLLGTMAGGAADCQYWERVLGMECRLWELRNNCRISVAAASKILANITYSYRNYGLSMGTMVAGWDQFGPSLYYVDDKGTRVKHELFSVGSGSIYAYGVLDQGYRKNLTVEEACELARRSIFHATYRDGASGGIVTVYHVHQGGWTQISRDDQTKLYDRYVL
# Homo sapiens = species: Homo sapiens; test: To identify inhibition of the IFN signalling (Jak-Stat) pathway via expression of an eGFP reporter gene under the control of an IFN-stimulated response element (ISRE) containing MxA promoter.; type: functional; conditions: 30 µM
# [7] = biological target: T4, Tyrosyl-tRNA synthetase, putative (Trypanosoma cruzi (strain CL Brener)) (UniProt Q4DSP6); test: Trypanosoma cruzi tyrosyl tRNA synthetase (TcYRS) _High Tyrosine SOP; type: functional; conditions: 30 µM; further: in the data most compounds retested in dose-response had high values
# T4 sequence (whole entry): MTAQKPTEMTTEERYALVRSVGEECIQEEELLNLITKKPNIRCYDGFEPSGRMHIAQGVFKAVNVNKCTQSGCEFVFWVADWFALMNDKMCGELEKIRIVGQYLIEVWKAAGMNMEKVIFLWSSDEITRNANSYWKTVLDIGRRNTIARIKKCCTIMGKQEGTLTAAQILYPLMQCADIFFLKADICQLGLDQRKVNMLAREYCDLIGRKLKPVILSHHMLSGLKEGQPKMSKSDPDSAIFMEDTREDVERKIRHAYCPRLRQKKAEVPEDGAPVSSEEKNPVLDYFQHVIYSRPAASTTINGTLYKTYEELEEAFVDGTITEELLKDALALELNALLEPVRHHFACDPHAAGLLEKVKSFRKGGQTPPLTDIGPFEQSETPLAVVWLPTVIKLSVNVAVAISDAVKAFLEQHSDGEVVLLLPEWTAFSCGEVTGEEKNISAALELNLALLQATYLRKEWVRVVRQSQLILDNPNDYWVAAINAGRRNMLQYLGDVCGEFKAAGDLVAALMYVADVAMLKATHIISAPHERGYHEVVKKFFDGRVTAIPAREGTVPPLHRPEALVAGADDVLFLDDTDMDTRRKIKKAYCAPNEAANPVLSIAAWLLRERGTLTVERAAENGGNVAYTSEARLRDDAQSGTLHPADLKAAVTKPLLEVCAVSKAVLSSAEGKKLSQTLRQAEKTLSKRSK
# [8] = biological target: T4, Tyrosyl-tRNA synthetase, putative (Trypanosoma cruzi (strain CL Brener)); test: Trypanosoma cruzi tyrosyl tRNA synthetase (TcYRS) SOP; type: functional; conditions: 30 µM
# [9] = biological target: Chromo domain-containing protein 1 (Saccharomyces cerevisiae (strain ATCC 204508 / S288c) (Baker's yeast)) (UniProt P32657); test: ScCHD-1 Enzyme Inhibition Assay; type: functional; conditions: 30 µM; further: in the data most compounds retested in dose-response had high values
# Sequence of Chromo domain-containing protein 1 (Saccharomyces cerevisiae (strain ATCC 204508 / S288c) (Baker's yeast)) (P32657 whole entry, the tested form may be a part): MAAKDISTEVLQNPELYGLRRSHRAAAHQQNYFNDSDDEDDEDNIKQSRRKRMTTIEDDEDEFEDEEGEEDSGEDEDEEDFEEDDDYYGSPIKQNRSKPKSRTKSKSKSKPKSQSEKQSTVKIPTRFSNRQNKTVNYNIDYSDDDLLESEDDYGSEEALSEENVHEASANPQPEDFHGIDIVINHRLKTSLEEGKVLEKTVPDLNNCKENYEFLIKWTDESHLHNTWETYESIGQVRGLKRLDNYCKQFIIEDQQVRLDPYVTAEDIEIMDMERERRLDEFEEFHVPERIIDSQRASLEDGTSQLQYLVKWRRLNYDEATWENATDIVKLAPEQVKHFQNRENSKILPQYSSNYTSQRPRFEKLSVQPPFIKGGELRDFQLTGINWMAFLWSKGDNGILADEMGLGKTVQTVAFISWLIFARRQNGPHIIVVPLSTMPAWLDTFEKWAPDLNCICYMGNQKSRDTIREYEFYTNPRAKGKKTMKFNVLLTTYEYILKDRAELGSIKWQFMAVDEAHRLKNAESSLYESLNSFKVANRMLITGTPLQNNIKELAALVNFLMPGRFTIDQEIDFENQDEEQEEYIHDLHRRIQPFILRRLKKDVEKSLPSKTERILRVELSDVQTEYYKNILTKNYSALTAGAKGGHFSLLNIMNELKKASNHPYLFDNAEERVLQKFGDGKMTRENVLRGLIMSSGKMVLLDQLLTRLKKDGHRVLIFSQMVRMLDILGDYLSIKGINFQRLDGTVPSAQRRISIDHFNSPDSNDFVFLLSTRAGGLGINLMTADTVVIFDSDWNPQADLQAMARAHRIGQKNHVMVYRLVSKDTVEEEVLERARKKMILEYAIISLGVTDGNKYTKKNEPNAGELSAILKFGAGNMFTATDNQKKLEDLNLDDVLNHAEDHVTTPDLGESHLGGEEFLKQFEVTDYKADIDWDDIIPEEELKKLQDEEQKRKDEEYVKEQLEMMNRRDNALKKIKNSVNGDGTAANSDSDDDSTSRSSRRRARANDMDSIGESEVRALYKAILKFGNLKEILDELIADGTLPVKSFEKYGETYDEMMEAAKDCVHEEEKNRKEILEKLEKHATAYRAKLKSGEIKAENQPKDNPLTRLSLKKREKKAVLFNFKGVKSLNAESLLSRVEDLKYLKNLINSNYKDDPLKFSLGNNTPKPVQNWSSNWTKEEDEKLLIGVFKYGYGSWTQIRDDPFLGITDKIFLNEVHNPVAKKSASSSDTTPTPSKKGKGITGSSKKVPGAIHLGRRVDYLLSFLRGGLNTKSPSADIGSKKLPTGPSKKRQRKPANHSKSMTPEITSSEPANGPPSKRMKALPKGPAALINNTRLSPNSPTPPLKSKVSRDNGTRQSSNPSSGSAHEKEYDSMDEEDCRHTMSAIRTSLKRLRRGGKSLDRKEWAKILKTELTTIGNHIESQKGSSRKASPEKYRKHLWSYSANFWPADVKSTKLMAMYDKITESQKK
Compound,Percent Effect [1] [%],Percent Effect [2] [%],Percent Effect [3] [%],Percent Effect [4] [%],Percent Effect (Trypanosoma cruzi) [%],Percent Effect [5] [%],Percent Effect [6] [%],Percent Effect (Homo sapiens) [%],Percent Effect [7] [%],Percent Effect [8] [%],Percent Effect [9] [%]
CN(C)CCO[C@@H]1CC[C@H]2[C@H]1OCCN2C(=O)COc1ccccc1,-2.92,0,-3.78,3.69,-0.88,-27.1,17.7,8.7,-1.08,0,1.68
Cc1cnn(CCNCc2csc(-c3ccc(F)cc3)n2)c1,-3.56,-15.8,4.58,5.27,3.19,0.383,1,1.14,1.47,0,5.05
CCn1ccnc1CN1CCCC(CO)(Cc2cccc(Cl)c2)C1 (stereo not given),-5.53,2.7,-2.31,28.9,3.23,-1.24,3.18,-2.28,2.15,11.1,-1.59
Cn1cc(C2COC3(CCN(C(=O)c4ccc(F)cc4)CC3)C2)cn1 (stereo not given),-3.35,8.11,6.34,-3.51,-2.25,7.33,19.9,-15,2.16,17.9,2.2
CCc1nc(CC(=O)N2CCN(c3cnccn3)CC2)cs1,-4.23,16.5,1.43,5.88,1.95,1.94,0.343,11.8,1.04,17.7,-26.3
O=C(Nc1ccccc1F)N1CCN(Cc2noc(C3CC3)n2)CC1,-1.58,11.4,5.8,0.391,-2.36,4.09,8.4,4.54,5.21,20.2,-23.3
Cn1ccnc1C(NCc1csc(Br)c1)c1ccccc1 (stereo not given),-4.88,21.6,3.42,17.4,4.92,1.66,13.8,12.7,12.9,30.5,-7.11
COCC1c2nnn(CC3CC3)c2CCN1C(=O)c1ccnnc1 (stereo not given),-5.05,21.6,-7.32,32.8,3.81,3.23,3.86,-2.31,6.45,13.6,-10.1
C[C@H]1C[C@H]2CN(C(=O)c3ccncn3)CC[C@H]2O1,-6.88,2.7,-0.849,-1.39,2.54,2.08,12.1,-0.328,6.93,1.22,-3.3
Cc1cc(CN2CC[C@H]3C[C@H](C(=O)N4CCC(C)CC4)O[C@H]3C2)no1,-3.17,10.8,0.505,-2.16,-1.07,2.87,22.5,-12.1,0,12.8,-2.88
O=C(NCCCN1CCCCC1)c1ccc(-n2ccc3ccccc32)s1,-0.638,-23.4,-0.0111,-2.17,11.1,-9.68,9.4,22.6,-3.17,1.28,1.91
CCCSCC(=O)NS(=O)(=O)c1ccc2c(c1)OCCO2,-2.66,-2.63,5.73,7.23,1.5,3.45,2.34,-0.713,1.47,0,-4.12
Cn1nnc2c1CCN(Cc1ccccc1)C2COCC1CC1 (stereo not given),-1.15,2.67,-10.3,-0.164,3.15,2.1,5.9,8.15,14.9,24.4,-11.1
CC(NC(=O)N(C)Cc1ccsc1)c1ccc2c(c1)NC(=O)CO2 (stereo not given),-2.37,13.2,0.427,7.9,6.39,1.15,8.52,9.49,5.39,19.5,-10.1
CC(C)N1CCn2c(nc3cc(C(N)=O)ccc32)C1,-8.72,12,-4.63,7.53,0.393,-8.63,8.87,2.55,2.12,12.8,-11.8
O=C(Nc1cccnc1)[C@H]1CO[C@H]2CCN(c3ncc(F)cn3)C[C@H]2C1,-3.71,5.33,2.01,4.5,0,-55,11.6,-7,8.33,5,-9.48
Cc1cc(CN(C)C(=O)C2CCCN(C(=O)c3cccs3)C2)no1 (stereo not given),-3.6,10.4,1.53,10.4,3.64,-9.65,15.5,-5.21,5.38,16.1,-2.24
O=C(c1cccn1Cc1cccs1)N1CCN(C(=O)C2CC2)CC1,-6.16,13,1.66,2.72,1.5,-0.712,0.845,9.85,8.74,21.9,1.63
CCc1nc(CN2CCN(C(=O)c3cnccn3)CC2)cs1,-2.42,5.41,-4.67,12.2,4.92,-5.73,15.3,11.6,1.98,11,-2.71
Fc1ccc(OCc2noc(CN3CCc4cncnc4C3)n2)cc1,-0.114,13.2,-14.5,2.94,2.26,-29.5,18.1,1.44,31.9,21.9,-2.74
